# Assay outcomes as filed in PubChem BioAssay.
# V-ATPase pH = yeast V-ATPase proton transport regulation by pHLuorin; S. cerevisiae, pHLuorin cytosolic pH fluorescence; response, % at 10 µM; actives 0.37% (n = 350,000); in the data active = response mostly above about 7.3%, no sharp cut-off; inactive = mostly below about 5.4%; also: actives read high
# PKA-R1A act = activators of PKA-R1A complex. P00514+P68181. activation, % at 11.4 µM. PKA-R1A dissociation, Cy5-IP20 fluorescence polarization; scaled: DMSO 0%, 113 µM cGMP 100%. actives 0.083% (n = 340,000);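 active = percent activation above the mean of all tested compounds plus 3 SD, cut at about 19% in these data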;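 also: higher means more PKAc released from R1A so a rise in polarization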
# Yeast superoxide = caloric restriction mimetics inhibiting age-related superoxide in yeast; superoxide response (% of plate mean), % at 10 µM; actives 0.18% (n = 330,000); S. cerevisiae aged cells, superoxide DHE fluorescence; stronger effect = lower value;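 active = superoxide response under a set limit, about three screen SD below normal, cut at about 65% in these data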;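 also: yeast aged for seven days with compound at 30 °C before DHE staining; 100% = average MFI of all compound-treated wells on the plate with controls excluded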
# PKA-R2B activ = PKA-R2B complex activation; actives 0.079% (n = 340,000); PKA-R2B holoenzyme dissociation, Cy5-IP20 fluorescence polarization; R2B truncated from residue 108, S112A mutant; 0% DMSO only, 100% 113 µM cGMP; AID 504700; activation, % at 11.4 µM;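 active = activation above a cutoff set at the mean over all compounds plus 3 SD, cut at about 18% in these data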;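 also: higher means more holoenzyme dissociation and a rise in polarization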
# GASC-1 inh = human JMJD2C demethylase inhibition. GST-JMJD2C(1-420) H3K9me3 demethylation, DELFIA europium. inhibition, % at 2.35 µM. actives 0.069% (n = 330,000);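 active = more than half of a compound's replicate wells show inhibition beyond 50%, single wells judged on their own value; inconclusive = some, but no more than half, of replicates pass 50% inhibition; inactive = no replicate passes 50% inhibition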;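 also: signal counts dimethyl H3K9 product captured on neutravidin plate; 0% = median of DMSO wells and 100% = 0.3 times that DMSO median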
# Target sequence (Q9H3R0 1-420 limits assumed): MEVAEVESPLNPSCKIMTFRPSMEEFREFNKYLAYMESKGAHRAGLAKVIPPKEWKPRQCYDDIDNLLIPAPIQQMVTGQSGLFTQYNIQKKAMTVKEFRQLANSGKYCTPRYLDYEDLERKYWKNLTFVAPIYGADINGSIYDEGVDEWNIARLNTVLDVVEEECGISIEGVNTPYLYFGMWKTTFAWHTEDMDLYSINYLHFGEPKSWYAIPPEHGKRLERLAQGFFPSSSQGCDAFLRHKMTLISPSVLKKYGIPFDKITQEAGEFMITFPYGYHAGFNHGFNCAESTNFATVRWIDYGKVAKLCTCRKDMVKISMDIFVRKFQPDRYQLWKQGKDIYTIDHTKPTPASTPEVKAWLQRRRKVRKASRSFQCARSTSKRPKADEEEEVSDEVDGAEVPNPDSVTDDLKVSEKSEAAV
# PolyA inhibitor = blocks polyadenylation in yeast reporter cells | S. cerevisiae SKY197-pL101 polyadenylation reporter, beta-gal luminescence; efflux-impaired pdr1/pdr3 knockout yeast; score 100 = 6 SD above DMSO | actives 0.02% (n = 300,000) | activity score, % at 12 µM;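 active = lowest replicate activity score at least 50, where 100 means six control SD above control mean; inconclusive = lowest score under 50 but half or more replicates reach 50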;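 also: yeast exposed to compound for 9 h at 30 °C; higher score means more reporter readthrough which indicates perturbed polyadenylation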
# Superoxide pick = confirmation of caloric restriction mimetics inhibiting yeast age-related superoxide; actives 1% (n = 850); superoxide response (% of plate), % at 10 µM; shares compounds with Yeast superoxide; AID 434994; S. cerevisiae aging, superoxide DHE fluorescence; stronger effect = lower value;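 active = superoxide signal below 65% of the plate average of sample wells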;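 also: cells aged with compound for 7 days at 30 degrees C before staining; 100% equals mean DHE fluorescence of all compound wells on the plate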
# DHE fluor count = counter-screen for compounds affecting DHE oxidation and fluorescence in yeast; fluorescence response, % at 10 µM; AID 435000; 850 tested, under 10 active; S. cerevisiae BY4741, flow cytometry; stronger effect = lower value; shares compounds with Yeast superoxide;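 active = fluorescence response below 15%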;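 also: percent of the mean fluorescence averaged over all compound wells on the plate; lower means stronger quenching of DHE signal or ROS scavenging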
# An asterisk follows results filed as active; i = inactive; ? = inconclusive; / = not tested or not shown. The list is not random: actives were taken first. Their share in the collection is about 0.78%.
SMILES,V-ATPase pH,PKA-R1A act,Yeast superoxide,PKA-R2B activ,GASC-1 inh,PolyA inhibitor,Superoxide pick,DHE fluor count
COc1cc2[nH]c(=O)n(CCCCCC(=O)N3CCN(c4ccccc4)CC3)c(=O)c2cc1OC,0,0,64*,-7,6,-9,95,93
CCSc1ncc(Cl)c(C(=O)Nc2ccccc2)n1,0,-7,100,-1,8,18,107,90
Cc1ccc(C(=O)CN2C(=O)C(C)Oc3ccccc32)cc1 (stereo not given),4,-1,85,-4,13,5,/,/
Cc1ccccc1Cn1nc(C)c(NC(=O)c2noc3c2CC(C(C)(C)C)CC3)c1C (stereo not given),2,5,96,-13,-23,1,/,/
OCCN(CC#CCn1c2ccccc2c2ccccc21)CCO,5,-11,106,12,-8,-7,87,105
Cc1c(C)n2c(SCC(=O)Nc3cccc4ccccc34)nnc2[nH]c1=O,-2,-3,96,-1,-4,-20,/,/
CCn1cc(S(=O)(=O)N2CCN(Cc3ccc(F)cc3)CC2)cn1,3,-6,106,2,0,8,/,/
Cc1ccc(-n2nc3ccc(NC(=O)/C=C/c4ccco4)cc3n2)cc1,2,10,54*,1,0,13,102,95
CCCNC(=O)[C@@H]1CCCN1C(=O)C1CCN(S(=O)(=O)c2ccc(C)cc2)CC1,5,-9,64*,3,7,-22,116,109
CCCN(CC(=O)Nc1ccccc1C)C(=O)CCN1C(=O)c2cccc([N+](=O)[O-])c2C1=O,-2,0,106,-2,5,-12,/,/
COCCNC(=O)CCn1nc(-c2ccc(C)cc2)ccc1=O,2,7,100,7,-2,3,/,/
CCOc1ccc(C(=O)N2CCN(c3cccc(C)c3C)CC2)cc1,0,12,99,7,-5,8,107,89
COc1cc(C)c(S(=O)(=O)N2CCN(C)CC2)cc1C,-4,-7,114,5,-5,6,/,/
COc1ccc(CC(=O)NC2CCCc3ccccc32)cc1 (stereo not given),1,6,111,11,7,16,/,/
COCC(C)Nc1ncnc2c1cnn2-c1ccc(Cl)cc1 (stereo not given),-3,-16,107,-9,12,-15,89,93
CCOc1cc(/C=C2\CN(CC)C/C(=C\c3ccc(O)c(OCC)c3)C2=O)ccc1O,3,0,111,-8,4,-37,/,/
COC(=O)c1ccccc1NC(=O)CN1CCN(c2ccccn2)CC1,1,-6,105,-4,-4,-14,99,93
OC(CN1CCCCC1)Cn1c2ccc(Cl)cc2c2cc(Cl)ccc21 (stereo not given),-1,7,45*,-10,8,-8,96,93
Cc1cc(C)n2ncc(/C(N)=N/OC(=O)Nc3ccc(Cl)cc3)c2n1,-1,/,110,/,18,19,/,/
N#CC(c1nc2ccccc2nc1N1CCCC1)S(=O)(=O)c1ccccc1 (stereo not given),10,1,63*,0,-1,-5,101,106
CCCCn1c(=N)n(CC(O)c2ccccc2)c2ccccc21 (stereo not given),6,2,108,-2,1,13,/,/
CS(=O)(=O)Nc1ccc(C(=O)N2CCN(c3ccccc3)CC2)cc1,1,-14,88,7,2,1,92,91
CCCCN(C(=O)c1cccs1)C1CCS(=O)(=O)C1 (stereo not given),0,-4,98,-8,2,13,/,/
COc1ccc(C(=O)c2coc3ccc(OC(C)=O)cc23)cc1,-2,2,i,-4,12,-12,/,/
OC(COCC(F)(F)C(F)(F)C(F)(F)C(F)F)Cn1c2ccccc2c2ccccc21 (stereo not given),0,-18,139,-4,-2,-14,99,105
SMILES,V-ATPase pH,PKA-R1A act,Yeast superoxide,PKA-R2B activ,GASC-1 inh,PolyA inhibitor,Superoxide pick,DHE fluor count
Clc1ccc(/C=C/c2nc(Cl)c(-c3ccc(Cl)cc3)c(Cl)n2)cc1,4,-2,63*,-4,-3,-8,92,92
O=c1c2cc([N+](=O)[O-])ccc2sn1-c1ccccc1,-1,-14,/,-4,/,/,/,/
COc1cccc(N(C(=O)c2sc(C)nc2C)C(C(=O)NCC2CCCO2)c2ccccc2)c1 (stereo not given),-2,0,112,-6,-3,5,/,/
O=C(Oc1ccccc1C(=O)Nc1ccccc1)c1ccc(Br)c([N+](=O)[O-])c1,0,1,133,-7,-2,-13,/,/
O=C(Cc1ccccc1F)Nc1cc(S(=O)(=O)N2CCOCC2)ccc1N1CCOCC1,5,2,75,0,7,/,/,/
COc1ccccc1NC(=O)CCNC(=O)C1CCN(S(=O)(=O)c2ccccc2)CC1,1,6,/,-12,/,/,/,/
C[C@H]1CN([C@@H](C)CO)S(=O)(=O)c2ccc(Br)cc2O[C@@H]1CN(C)C(=O)c1cccnc1,-1,-2,/,1,/,/,/,/
O=C(CSCc1ccccc1)N1CCN(c2ccc(F)cc2)CC1,-3,-9,98,-13,5,11,/,/
CCCC(=O)C1=C(O)C(C(=O)OC)C(C)(C)CC1=Nc1ccc(N)cc1 (stereo not given),2,3,93,-12,3,18,/,/
CCSc1ncc(Cl)c(C(=O)Nc2ccccc2C)n1,5,5,62*,5,6,12,118,123
COc1cccc(C(=O)N2CCCN(C)CC2)c1OC,1,0,112,-8,-17,19,/,/
COC(=O)[C@H](Cc1ccccc1)NC(=O)[C@@H](N)CC(=O)OCc1ccccc1,-4,4,65*,0,2,/,94,101
CCCCNC1c2ccccc2C(=O)N1Cc1ccccc1 (stereo not given),17*,0,103,3,-2,13,/,/
COc1ccc(Cc2nnc(SCC(=O)Nc3ccccc3)[nH]c2=O)cc1,-1,6,104,-3,9,-12,/,/
O=C(Nc1cccc(Cl)c1)Nc1ccc2nccnc2c1,0,-10,60*,-3,-23,-28,86,94
CCOc1ccc2nc(SCC(=O)NCc3ccccc3OC)[nH]c2c1,5,-4,104,-5,0,3,/,/
COc1ccc(-n2ncc3c(NC(C)C)ncnc32)cc1,4,1,85,0,6,-22,/,/
CN(Cc1ccccc1)C(=O)CCC1CCN(S(C)(=O)=O)CC1,0,3,65*,6,-2,-7,127,110
Cc1ccc2cc(NC(=O)Cc3ccccc3)ccc2n1,3,/,63*,/,-12,3,104,104
